# Shown are actives, neighbours in structure and some others; about 10% of the full set was active somewhere.
# PNC assembly inh: perinucleolar compartment assembly inhibition; PC3M PTB-GFP, PNC prevalence imaging, 16 h; active compounds read low; activity change (PNC), negative = inhibition, % at 10 µM; 140,000 tested, 3.1% active;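 active = readout at or below -70, meaning at least 70% loss of cells showing the perinucleolar compartment, a nuclear body marking cancer cells; inconclusive = readout between -30 and a set limit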
#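 PC3M cells stably expressing PTB-GFP, 750–1000 cells/well, treated 16 h at 37 °C with compound (23 nl of library stock), in duplicate. After paraformaldehyde fixation and Hoechst stain, imaged at 20x; PNC prevalence scored by image analysis.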
# ALDH1A1 block: inhibitors of human aldehyde dehydrogenase 1A1; Potency, µM (doses to about 75.3 µM), actives largely listed as inhibitors; 220,000 tested, 7.3% active; Purified ALDH1A1, NADH fluorescence, propionaldehyde substrate; P00352; AID 1030
# ALOX12 inhib: inhibitors of human 12-lipoxygenase (ALOX12); P18054; purified 12-hLO, xylenol orange hydroperoxide absorbance; Potency, µM (highest dose often 57.1 µM), usual class: inhibitors; 150,000 tested, 0.12% active; AID 1452; active = well fitted inhibition curve with a large enough effect; inconclusive = small, poorly fitted or top-dose-only effect; note: nearly all actives have a fitted effect of over 55% in size
# Target sequence (P18054 whole entry, looked up): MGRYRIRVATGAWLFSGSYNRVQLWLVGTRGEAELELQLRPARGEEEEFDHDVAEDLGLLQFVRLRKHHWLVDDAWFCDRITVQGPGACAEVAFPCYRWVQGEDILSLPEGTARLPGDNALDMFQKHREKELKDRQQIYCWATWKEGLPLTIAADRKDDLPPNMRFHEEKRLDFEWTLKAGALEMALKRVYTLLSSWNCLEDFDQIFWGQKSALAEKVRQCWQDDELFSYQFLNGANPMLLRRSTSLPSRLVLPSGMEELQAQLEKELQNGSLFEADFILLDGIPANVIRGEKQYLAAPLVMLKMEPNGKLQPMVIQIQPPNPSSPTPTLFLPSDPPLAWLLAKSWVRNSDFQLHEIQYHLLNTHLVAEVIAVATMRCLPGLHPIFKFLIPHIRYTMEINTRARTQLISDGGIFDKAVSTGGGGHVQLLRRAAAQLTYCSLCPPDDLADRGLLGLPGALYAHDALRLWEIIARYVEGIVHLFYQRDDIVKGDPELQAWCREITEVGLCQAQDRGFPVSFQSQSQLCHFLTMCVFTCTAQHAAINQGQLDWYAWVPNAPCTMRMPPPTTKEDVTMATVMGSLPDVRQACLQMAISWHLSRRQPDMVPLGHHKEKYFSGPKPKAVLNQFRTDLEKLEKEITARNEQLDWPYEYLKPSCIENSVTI
#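 Xylenol orange chromogenic assay: hydroperoxide from 12hLO oxidises Fe(II), giving red-shifted Fe(III)-XO absorbance. Conditions: 150 nM enzyme, 40 uM arachidonic acid, 25 mM Hepes pH 7.0, 0.01% Triton X-100, 30 min, room temperature.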
# Lamin A splicing: LMNA splicing modulation | HeLa LMNA splicing GFP/RFP minigene ratio, 48 h | Potency, µM (series often up to 46.1 µM), usual class: inhibitors | 200,000 tested, 0.01% active; active = well fitted inhibition curve with a large enough effect in the signal ratio, with a control signal flat, not every such curve was filed as active; inconclusive = small, poorly fitted or top-dose-only effect, or effect the other way, or a change in a side signal; the % refers to the signal ratio
#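 S3 HeLa stable clones carrying a lamin A-EGFP splicing minigene plus DsRed2 were seeded at 600 cells/well in Opti-MEM with 2% FBS, pin-dosed and incubated 48 h at 37°C. Acumen cytometry (488 nm) gave the GFP/RFP total-intensity ratio.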
# HPGD inh: HPGD (human) dehydrogenase inhibition; Potency, µM, usual class: inhibitors; purified HPGD, NADH fluorescence kinetic, PGE2 substrate; P15428; 150,000 tested, 4.3% active
#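 20 nM HPGD preincubated 15 min at room temperature with compound in 50 mM Tris-HCl pH 8, 0.01% Tween 20. Started with 1 mM NAD+ and 30 uM prostaglandin E2; NADH fluorescence (360/450 nm) read 5 times over 30-s intervals, last minus first.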
# A number is an active result; i = inactive; ? = inconclusive; nt = no result shown; [ ] = remark or other dose. Unless noted, calls come from the whole dose curve; as a rule, active = well fitted inhibition curve with a large enough effect (not every such curve was filed as active); inconclusive = small, poorly fitted or top-dose-only effect, or another doubt; inactive = no such curve, though single readings can be large or run the other way.
SMILES,PNC assembly inh,ALDH1A1 block,ALOX12 inhib,Lamin A splicing,HPGD inh
COc1ccc(CCn2c(C)ccc2C)cc1OC,-100,i,i,i,i
Cc1ccc(C)c(N2CCN(C(=O)c3cc4c(=O)n(Cc5cccs5)ccc4nc3C)CC2)c1,nt,nt,nt,i,nt
CCc1cccc(CC)c1NC(=O)c1cc(S(=O)(=O)N2CCc3ccccc32)cn1C,nt,nt,nt,i,nt
COc1ccc(C2C(C(=O)Nc3cccnc3)=C(C)Nc3nc(-c4cccs4)nn32)cc1 (stereo unspecified),i,i,i,?,i
O=C(Nc1ccccc1Cl)C1CCN(c2nc3ccccc3[nH]2)CC1,nt,nt,nt,i,nt
Cc1[nH]n(C(N)=S)c(=O)c1C(c1ccccc1)C(C#N)C#N (stereo unspecified),i,32µM,i,i,i
Cc1cccc(OC(=O)c2snnc2C)c1C,nt,nt,nt,i,nt
Cc1cc([N+](=O)[O-])nn1CCCC(=O)N1CCN(c2ccc(F)cc2)CC1,-119,?,i,i,i
CCOC(=O)c1c(NC(=O)CCC(=O)O)sc2c1CCCCC2,?,8.9µM,i,i,8.9µM
COC(=O)C1=C(C(=O)OC)[C@@H]2N(Cc3ccccc3)c3ccccc3[C@@]23C[C@@H](C(=O)OC)N(S(=O)(=O)c2ccc(C#N)cc2)C3=N1,nt,i[13.5 µM],i[11.4 µM],i[9.22 µM],i
Cc1ccc(N2C(=O)CC(SCC(=O)Nc3ccc(S(N)(=O)=O)cc3)C2=O)cc1 (stereo unspecified),nt,14µM,nt,nt,nt
Nc1nnc(N2CCCCCC2)s1,i,i,i,i,i
CC(C)(C)NC(=O)Cn1c(SCC(=O)N2CCCCCC2)nc2ccccc21,-92.3,?,i,?,i
CC(C)C(C)(C#N)NC(=O)CSc1nc2scc(-c3ccco3)c2c(=O)n1-c1ccccc1 (stereo unspecified),i,11µM,i,i,i
O=C(Nc1cccc(F)c1)N1CCC2(CC1)CCN(C(=O)c1cccc(F)c1)CC2,nt,i,i,nt,i
CCOc1ccc(NC(=O)CN2CCN(CC(=O)Nc3ccc(Cl)c(C(F)(F)F)c3)CC2)cc1,?,13µM,i,?,i
CCc1ccccc1NC(=O)c1sc2nc3n(c(=O)c2c1C)CCC3,nt,nt,nt,i,nt
Cc1cc(C)nc(NS(=O)(=O)c2ccc(Br)s2)c1,?,25.1µM,i,i,?
CCO[P@]1(=O)OC[C@@H]2O[C@H](n3cnc4c(N)ncnc43)[C@H](O)[C@@H]2O1,nt,i[13.5 µM],i[11.4 µM],nt,i
O=C(CC1(O)C(=O)N(Cc2ccccc2Cl)c2ccccc21)c1ccco1 (stereo unspecified),?,1.3µM,i,i,i
O=C(c1ccc2nc(-c3ccco3)c(-c3ccco3)nc2c1)N1CCN(c2ccccc2)CC1,i,8.91µM,i,?,?
O=c1cc(-c2cccc(F)c2)[nH]c2ccccc12,-91,i,i[0.00818 µM],?,?
CCOC(=O)c1c(C)[nH]c(C(=O)CSc2nc(C)cc(C)n2)c1C,i,16µM,i,?,i
Cc1cccc(-n2c(C)cc(C=C3C(=O)c4ccccc4C3=O)c2C)c1,-84.6,1.58µM,i,i,i
CCCOc1ccc(C(O)(CCC)CCN2CCCCC2)cc1 (stereo unspecified),i,25µM,i,?,i
SMILES,PNC assembly inh,ALDH1A1 block,ALOX12 inhib,Lamin A splicing,HPGD inh
COc1ccc(NC(=O)CSc2nnc(-c3ccccc3)n2N)cc1,-100,i,i,i,i
COc1cc(NC(=O)c2ccccc2)c(OC)cc1NC(=O)CN1CCOCC1,i,i,i,i,i
COc1ccc(CNC(=O)c2ccc(CNS(=O)(=O)c3ccc(F)cc3)cc2)cc1,nt,nt,nt,i,nt
CO[C@]12C[C@@H](COC(=O)c3cncc(Br)c3)CN(C)[C@@H]1Cc1cn(C)c3cccc2c13,nt,i,nt,i,i
CC(=O)Oc1ccc(C(=O)Cc2ccccn2)c(O)c1,?,i,i,i,i
O=C(CSCc1ccco1)c1ccc(Cl)s1,i,?,?,i,20µM
Cc1cc2ccccn2c1C(=O)c1ccc(Cl)cc1,-105,i,i,i,i
CCCS(=O)(=O)n1nc(-c2ccc(Br)cc2)cc1N,-119,i,i,i,i
O=C(NCc1ccc(Cl)cc1)C1CCN(c2ncnc3c2nc2n3CCCCC2)CC1,nt,nt,nt,i,nt
COc1cc(N2CCCC2)c(OC)cc1/C=C1/NC(=S)NC1=O,?,i,i,i,i
CC(=O)OC[C@@H]1O[C@@H](O/N=C2/C[C@@H](O)[C@@H](O)[C@@H]3[C@@H]4C(=O)N(Cc5ccc6c(c5)OCO6)C(=O)[C@H]4CC[C@H]23)[C@H](OC(C)=O)[C@H](OC(C)=O)[C@@H]1OC(C)=O,nt,i[13.5 µM],nt,nt,nt
CC(C)c1ccc(NC(=O)CN2C(=O)c3cccc4cccc2c34)cc1,nt,nt,nt,i,nt
CCOC(=O)c1c(NC(=O)CS(=O)(=O)c2ccc(Cl)cc2)sc2c1CCCC2,nt,nt,nt,i,nt

# Source: PubChem BioAssay
